# MBD2 inh: inhibitors of MBD2 binding to methylated DNA, primary screen, biochemical, TR-FRET, DNA-binding domain, human. AID 686964, 2013. Methyl-CpG-binding domain protein 2 (Homo sapiens), Q9UBB5. inhibition, % at 4.4 µM. 370,000 compounds, 0.31% hits. MBD2 binding to methylated oligonucleotide; in the data active = inhibition above about 13%
# Target sequence (Q9UBB5 whole entry, looked up, the tested form may be a part): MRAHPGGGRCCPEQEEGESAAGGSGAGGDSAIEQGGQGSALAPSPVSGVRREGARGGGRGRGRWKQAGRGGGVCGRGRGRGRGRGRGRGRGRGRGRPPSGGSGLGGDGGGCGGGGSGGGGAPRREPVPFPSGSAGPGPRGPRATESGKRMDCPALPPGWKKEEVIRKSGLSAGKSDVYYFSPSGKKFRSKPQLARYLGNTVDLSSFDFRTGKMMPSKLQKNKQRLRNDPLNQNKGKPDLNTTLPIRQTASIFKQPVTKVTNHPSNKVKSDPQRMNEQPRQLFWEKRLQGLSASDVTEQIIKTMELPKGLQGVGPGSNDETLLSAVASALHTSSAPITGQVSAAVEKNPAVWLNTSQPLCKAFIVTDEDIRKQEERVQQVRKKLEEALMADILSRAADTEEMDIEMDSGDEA
# UHRF1 binding: UHRF1 methylated DNA binding inhibitors, primary screen, counter-screen for MBD2 inhibitor project, biochemical, TR-FRET, human UHRF1, single concentration; AID 687016, 2013; inhibition, % at 4.4 µM; UHRF1 binding to methylated oligo; 370,000 compounds, 0.75% hits; in the data active = inhibition above about 21%;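 note: UHRF1 SRA domain binding a hemimethylated CpG hairpin DNA probe; 0% = median of test compound wells and 100% = reference inhibitor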
# PLC-gamma1 inh: PLC-gamma1 enzyme inhibitors, primary screen, biochemical, fluorescence, purified enzyme. fluorogenic substrate. inhibition, % at 12.2 µM. 370,000 compounds, 0.84% hits; in the data active = inhibition above about 9.5%
# PLC-beta3 inh: human PLC-beta3 inhibitors, primary screen, biochemical, fluorescence. 1-phosphatidylinositol 4,5-bisphosphate phosphodiesterase beta-3 (Homo sapiens), Q01970. Purified PLC-beta3, fluorogenic substrate. inhibition, % at 12.2 µM. 370,000 compounds, 0.18% hits; in the data active = inhibition above about 11%;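 note: 0% = median of compound wells on plate and 100% = full blocker control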
# LEDGF integ inh: blockers of LEDGF/p75-dependent integrase strand transfer – biochemical, TR-FRET, high throughput, primary screen; HIV-1 integrase (with human LEDGF/p75); TR-FRET IN-LEDGF/p75 DNA integration, Eu/Cy5; inhibition, % at 3.7 µM; 370,000 compounds, 0.64% hits; AID 743269, 2014;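 active = inhibition above the screen-wide mean plus 3 SD, cut at about 13% in these data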;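 note: signal is the Cy5 over europium emission ratio at 671 and 618 nm; 0% = plate median of compound wells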
# Starred values were filed as active, the others as inactive; i = inactive. Compounds with a hit are over-represented: about 2.4% of the library has one in this group of screens.
SMILES,MBD2 inh,UHRF1 binding,PLC-gamma1 inh,PLC-beta3 inh,LEDGF integ inh
Nn1c(SCC(=O)N2CCOCC2)nnc1-c1cc(-c2ccc(F)cc2)n[nH]1,-3,-3,0,4,-2
Cc1ccc(OCC(=O)Nc2nnc(S(=O)(=O)N3CCCCCC3)s2)cc1,-3,-2,-2,-3,-5
C/C=C/c1ccc(OCCN2CCc3ccccc3C2)c(OC)c1,-4,2,0,3,1
Cc1cc(C(=O)COC(=O)c2cccc(O)c2)c(C)n1C1CC1,1,27*,0,-5,4
CCC(=NCc1ccccc1)C1=C(O)C(C(=O)OC)C(C)(C)CC1=O (stereo not drawn),4,-1,-3,-2,0
OC12CC3C[C@H](C1)C(N1CCOCC1)[C@@H](C3)C2 (stereo partly drawn),2,52*,0,-2,-4
CCN(C(=O)COC(=O)/C=C/c1cnc2ccccc2n1)c1ccccc1,-1,26*,-1,1,-4
Cc1cc(/C=N/N2CCN(C)CC2)c(C)n1-c1ccc(Cl)cc1,3,30*,-5,-16,1
C/C(=N\NC(=O)C1CCCN(S(=O)(=O)c2ccccc2)C1)c1ccncc1 (stereo not drawn),3,-3,2,1,0
Cc1ccc(CNC(=O)C(OC(=O)c2ccco2)C(C)C)cc1 (stereo not drawn),6,-2,2,-2,-2
COC(=O)c1ccc(OCCOc2ccccc2C)cc1,-1,3,0,-2,-4
O=C(O)CCCC(=O)Nc1ccccc1C(=O)O,1,0,3,2,16*
CC(C)N(Cc1ccccc1)C(=O)COC(=O)/C=C/c1cnc2ccccc2n1,-2,-2,1,-5,3
C#CCN(C[C@@H]1[C@@H](OC(=O)NCc2ccccc2)[C@@H](OC(=O)NCc2ccccc2)CN(C(=O)OC(C)C)N1C(=O)OC(C)C)S(=O)(=O)c1ccc(C)cc1,9,23*,-6,-2,-2
C=CCn1c(SCC(N)=O)nnc1-c1cnccn1,0,74*,5,-1,7
O=C(Nc1ccccc1F)c1ccn[nH]1,3,75*,0,3,-2
O=C(OCCN1CCN(C2CN(Cc3cn(Cc4ccc([N+](=O)[O-])cc4)nn3)S(=O)(=O)C2)CC1)c1cc2ccccc2o1 (stereo not drawn),1,6,1,2,4
CC1=NN(c2ccccc2)C(=O)/C1=C/c1ccc(Cl)cc1,8,12,16*,3,8
Cc1cccc(OCCCn2c(=O)oc3ccc(C)cc32)c1,11,25*,3,-2,12
O=C(OC12CCCN(C1)/C(=C/c1cccc(Cl)c1)C2)c1ccno1 (stereo not drawn),1,1,-1,-3,0
C/C(=N\NC(=O)CSCc1ccc([N+](=O)[O-])cc1)c1ccccc1,1,30*,2,1,-7
O=C(OCc1cn(Cc2cccc(Cl)c2)nn1)N1CCCC1,0,4,-1,0,-2
COc1cc(C2C(C#N)=C(N)OC3=C2C(=O)CCC3)c([N+](=O)[O-])cc1OC (stereo not drawn),3,-4,i,i,13*
CCOC(=O)CC[C@@H]1CC[C@]2(CCCN(C(=O)C3CCCC3)C2)O1,1,1,-1,-2,-4
Cc1cc(NC(=O)CN(C)C)c([N+](=O)[O-])cc1C,1,42*,-1,-6,-4
SMILES,MBD2 inh,UHRF1 binding,PLC-gamma1 inh,PLC-beta3 inh,LEDGF integ inh
COc1ccc(CCC(=O)Nc2ccc(N3CCOCC3)cc2)cc1,13,31*,3,4,4
CCc1cc(Cn2nc(-c3ccccc3)cc2C(=O)NCc2ccc(C)cc2)on1,-4,-6,0,-1,-3
COc1ccccc1N1CCN(C(=O)C2CCCN(S(=O)(=O)c3ccc4c(c3)oc(=O)n4C)C2)CC1 (stereo not drawn),7,24*,-1,-10,-3
CCOC(=O)C1CCCN(C(=O)CN2C(=O)/C(=C/c3ccc(OC)cc3)Oc3ccccc32)C1 (stereo not drawn),6,22*,-185,-206,-2
COC(=O)c1ccc2nc(-c3ccc(Cl)cc3)c(Cc3ccc(OC)cc3C)n2c1,10,25*,-15,-23,1
O=C(COc1ccc(Cc2ccccc2)cc1)c1ccc(F)cc1,1,2,-4,-2,-2
COc1ccc(C)cc1S(=O)(=O)N(CC(=O)Nc1cccc([N+](=O)[O-])c1)c1ccccc1,4,31*,1,1,-5
COc1ccc(Cn2c(=S)[nH]c3cc(OC)c(OC)cc3c2=O)cc1,0,1,0,-1,3
C=CC[C@@H](CC(=O)OC(C)(C)C)C(=O)OC[C@@H]1CCCN1C(=O)[C@@H](CC=C)CC(=O)N[C@@H](CO)Cc1ccccc1,0,-2,-1,2,-1
C=CC[C@@H](CC(=O)N[C@H](CO)Cc1ccccc1)C(=O)N[C@H](COC(=O)[C@@H](CC=C)CC(=O)OC(C)(C)C)Cc1c[nH]c2ccccc12,1,26*,4,2,0
COC(=O)[C@]12C[C@H](CC(=O)NCc3ccc(C)o3)C(=O)N(CCC3=CCCCC3)C1=C[C@H](C(C)C)O[C@@H]2C1CC1,1,-2,-2,0,2
COc1ccccc1CCNC(=O)COc1cccc2c1OC(C)(C)C2,4,2,3,-7,1
CCOC(=O)[C@]12CCCCC/C=C\1N(Cc1ccc(OC)cc1)C(=O)[C@H]2CC(=O)NCc1ccc(OC)c(OC)c1,0,1,2,-2,-2
O=C(O)c1ccc(N/N=C/C=C/c2ccccc2)cc1,2,21*,-139,-200,0
Cc1sc(NC(=O)C2=COCCO2)nc1-c1ccc(Br)cc1,-6,30*,-9,-12,1
COc1nc(N)c(S(=O)(=O)c2ccccc2)cc1C#N,0,23*,-32,-23,-4
Cc1cc(Br)cn2c(Cc3cccc(F)c3)c(-c3cccc(Cl)c3)nc12,-1,4,-2,-6,7
Cc1cc(C)c2c(N)c(C(=O)C(C)(C)C)sc2n1,5,9,-55,-66,1
CCCc1nc2c3ccccc3ccn2c1Cc1cccc(F)c1,4,21*,-30,-37,4

# Bioassay records from PubChem BioAssay.
